Laboratory results from the supplement of paper PMC11732987, “Enantioselective OTUD7B fragment discovery through chemoproteomics screening and high-throughput optimisation” (Communications Chemistry, 2025).

target: EIF3H (UniProt O15372); assay: log2 ratio of Biotin-Ahx-Ub-VS probe labelling (fragment/DMSO); higher = less target engagement (more negative = stronger competition), active = hit call of the paper (q ≤ 0.05, log2 ratio ≤ -1); settings: compound concentration: 200 uM; treatment time: 3 h
In short: (§1)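 Labelling with Biotin-Ahx-Ub-VS (0.5 µM final, 1 h) followed a 3 h triplicate treatment of HEK293T lysate (495 µg per sample, Tris/CHAPS/IGEPAL buffer with protease inhibitors) with fragment at 200 µM or vehicle. Labelled DUBs were NeutrAvidin-enriched, digested with LysC and trypsin, and run by diaPASEF LC-MS/MS. The values, average log2 fragment/vehicle ratios by unpaired t-test, come from global-median-normalised Spectronaut label-free quantities. Proteins with ≥2 unique peptides were used.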

Sequence of EIF3H (O15372 whole entry, the tested form may be a part): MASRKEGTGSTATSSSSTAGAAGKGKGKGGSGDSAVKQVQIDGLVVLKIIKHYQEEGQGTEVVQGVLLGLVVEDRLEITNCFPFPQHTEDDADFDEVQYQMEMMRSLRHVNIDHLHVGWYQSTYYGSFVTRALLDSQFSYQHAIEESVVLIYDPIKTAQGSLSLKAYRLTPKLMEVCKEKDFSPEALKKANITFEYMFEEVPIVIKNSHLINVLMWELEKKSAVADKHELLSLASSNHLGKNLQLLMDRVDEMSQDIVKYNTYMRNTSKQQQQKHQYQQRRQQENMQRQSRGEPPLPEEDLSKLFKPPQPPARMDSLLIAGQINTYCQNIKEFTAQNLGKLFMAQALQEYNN

log2 ratio of Biotin-Ahx-Ub-VS probe labelling, inactive:
Cc1ccc(CN(C)C(=O)CCl)o1 -0.047
O=C(CCl)N1CCC[C@@H]1c1ccon1 0.193
COCC1C=CCCN1C(=O)CCl (stereo not given) 0.276
Cl.Cn1c(CNC(=O)CCl)nc2cccnc21 0.0923
Cc1cccc(C)c1NC(=O)CCl 0.122
O=C(CCl)N1CCCC1c1ccsc1 (stereo not given) 0.2
NC(=O)C1CCCCN1C(=O)CCl (stereo not given) 0.0122
Cc1cnc2[nH]cc(CCNC(=O)CCl)c2c1 0.13
Cc1ccc(CNC(=O)CCl)nc1C.Cl 0.278
O=C(CCl)N1CCN2C(=O)CCC2C1 (stereo not given) -0.0249
O=C(CCl)N1CCOCCC1c1ccccc1 (stereo not given) 0.204
O=C(CCl)N1CCc2[nH]c3ccccc3c2C1 0.231
CN(CCC(O)c1ccc(Br)cc1)C(=O)CCl (stereo not given) 0.178
CC(NC(=O)CCl)c1cnn(C2CC2)c1 (stereo not given) 0.172
CCN(C(=O)CCl)C1CCS(=O)(=O)C1 (stereo not given) 0.227
COc1ccc(-c2csc(NC(=O)CCl)n2)cc1 0.443
Cc1noc(N2CCN(C(=O)CCl)CC2)n1.Cl -0.241
O=C(CCl)N1CCCCCC1c1ncon1 (stereo not given) 0.132
O=C(CCl)N1CCc2sccc2C1 -0.00567
O=C(CCl)Nc1ccc2c(c1)OC(F)(F)O2 0.0852
O=C(CCl)N(C1CCCC1)C1CCS(=O)(=O)C1 (stereo not given) 0.00604
O=C(CCl)N1CCCC2CCCCC21 (stereo not given) 0.299
O=C(CCl)Nc1cccc(NC(=O)c2ccccc2)c1 0.304
O=C(CCl)N1CCOCC1C1CC1 (stereo not given) 0.16
Cl.O=C(CCl)N1CCCC(c2ncc[nH]2)C1 (stereo not given) 0.267
O=C(CCl)N1CC=C(c2c[nH]c3ccccc23)CC1 0.184
Cl.O=C(CCl)N1CCC(Cc2nccs2)C1 (stereo not given) 0.0343
O=C(CCl)Nc1ccccc1C(F)(F)F 0.185
Cc1ccc(C)c(Oc2ccc(CNC(=O)CCl)cn2)c1.Cl 0.199
CC(=O)Nc1ccc(NC(=O)CCl)cc1 -0.182
O=C(CCl)N1CCC2(CCC(O)CC2)CC1 0.288
Cc1conc1C1CN(C(=O)CCl)C1 0.138
COc1ccccc1C(C)NC(=O)CCl (stereo not given) -0.0831
Cc1ccc(-c2nnc(C)[nH]2)c(NC(=O)CCl)c1 0.0246
CS(=O)(=O)c1ccc(CNC(=O)CCl)cc1 -0.0369

target: T1, FAM105A (UniProt Q9NUU6); assay: as above; settings: compound concentration: 200 uM; treatment time: 3 h
T1 sequence (whole entry): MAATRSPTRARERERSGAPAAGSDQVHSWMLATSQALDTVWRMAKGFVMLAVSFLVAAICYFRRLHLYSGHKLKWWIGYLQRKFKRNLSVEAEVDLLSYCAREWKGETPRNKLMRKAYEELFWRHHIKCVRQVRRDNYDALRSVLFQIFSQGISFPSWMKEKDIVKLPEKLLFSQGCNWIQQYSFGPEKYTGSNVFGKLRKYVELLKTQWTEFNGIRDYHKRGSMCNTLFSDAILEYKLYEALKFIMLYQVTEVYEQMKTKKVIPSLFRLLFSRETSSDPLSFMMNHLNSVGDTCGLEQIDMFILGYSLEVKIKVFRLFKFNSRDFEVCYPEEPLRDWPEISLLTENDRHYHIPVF
In short: as §1

log2 ratio of Biotin-Ahx-Ub-VS probe labelling, inactive:
Cc1ccc(CN(C)C(=O)CCl)o1 0.277
O=C(CCl)N1CCC[C@@H]1c1ccon1 0.198
COCC1C=CCCN1C(=O)CCl (stereo not given) 0.371
Cl.Cn1c(CNC(=O)CCl)nc2cccnc21 -0.0642
Cc1cccc(C)c1NC(=O)CCl 0.266
O=C(CCl)N1CCCC1c1ccsc1 (stereo not given) 0.313
NC(=O)C1CCCCN1C(=O)CCl (stereo not given) -0.18
Cc1cnc2[nH]cc(CCNC(=O)CCl)c2c1 -0.55
Cc1ccc(CNC(=O)CCl)nc1C.Cl -0.225
O=C(CCl)N1CCN2C(=O)CCC2C1 (stereo not given) 0.154
O=C(CCl)N1CCOCCC1c1ccccc1 (stereo not given) 0.0466
O=C(CCl)N1CCc2[nH]c3ccccc3c2C1 0.0311
CN(CCC(O)c1ccc(Br)cc1)C(=O)CCl (stereo not given) 0.138
CC(NC(=O)CCl)c1cnn(C2CC2)c1 (stereo not given) -0.0989
CCN(C(=O)CCl)C1CCS(=O)(=O)C1 (stereo not given) 0.291
COc1ccc(-c2csc(NC(=O)CCl)n2)cc1 -0.207
Cc1noc(N2CCN(C(=O)CCl)CC2)n1.Cl 0.317
O=C(CCl)N1CCCCCC1c1ncon1 (stereo not given) 0.156
O=C(CCl)N1CCc2sccc2C1 -0.348
O=C(CCl)Nc1ccc2c(c1)OC(F)(F)O2 -0.278
O=C(CCl)N(C1CCCC1)C1CCS(=O)(=O)C1 (stereo not given) 0.169
O=C(CCl)N1CCCC2CCCCC21 (stereo not given) 0.212
O=C(CCl)Nc1cccc(NC(=O)c2ccccc2)c1 -0.516
O=C(CCl)N1CCOCC1C1CC1 (stereo not given) 0.635
Cl.O=C(CCl)N1CCCC(c2ncc[nH]2)C1 (stereo not given) 0.0977
O=C(CCl)N1CC=C(c2c[nH]c3ccccc23)CC1 -0.087
Cl.O=C(CCl)N1CCC(Cc2nccs2)C1 (stereo not given) -0.0526
O=C(CCl)Nc1ccccc1C(F)(F)F 0.257
Cc1ccc(C)c(Oc2ccc(CNC(=O)CCl)cn2)c1.Cl -0.149
CC(=O)Nc1ccc(NC(=O)CCl)cc1 -0.285
O=C(CCl)N1CCC2(CCC(O)CC2)CC1 0.217
Cc1conc1C1CN(C(=O)CCl)C1 0.111
COc1ccccc1C(C)NC(=O)CCl (stereo not given) -0.0799
Cc1ccc(-c2nnc(C)[nH]2)c(NC(=O)CCl)c1 -0.276
CS(=O)(=O)c1ccc(CNC(=O)CCl)cc1 -0.0581
